Assay outcomes from PubChem.
Shown are actives, neighbours in structure and some others; about 1.4% of the full set was active somewhere.
TCR activator: activators of T cell receptors; AID 504894; primary human leukocytes, anti-CD3, IL-2 HTRF, 48 h; Potency, µM (series often up to 9.22 µM), for inactives: at the highest dose activation of IL-2 secretion, hits mostly activators; 330,000 tested, under 10 active; also: % of control where 0% means no effect
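Using a-CD3 beads without co-stimulation, primary human leukocytes were exposed to compounds for 48 hr. An HTRF IL-2 kit measured the cytokine, with europium-to-d2 energy transfer producing emission at 665nm upon 320nm excitation.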
p53 reactivation: re-activators of mutant p53; H1299 p53-A138V BP100-luciferase reporter, luminescence, 24 h; Potency, µM (top dose mostly 92.2 µM), for the others: at the top dose activity change, positive = activation, most hits filed as activators; 320,000 tested, 0.063% active; AID 504706; also: potency is read from the fitted curve at half-maximal effect; % of control where 0% means no effect; nearly all actives have a fitted effect of over 45% in size
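p53-null H1299 cells stably carrying temperature-sensitive p53-A138V and a BP100-luciferase reporter were pinned with compounds (4-point, 1:5 series) and held 24 hrs at 37 deg C. Luminescence was read 10 min after detection reagent.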
BRCA1 expr act: increases BRCA1 expression. MCF7-BRCA1-FFLuc reporter, luminescence, 48 h; response scale: scaled: vehicle 0%, 10 µM genistein 100%. Potency, µM (highest dose often 46.1 µM), inactives show at the top dose activation, hits mostly activators. 380,000 tested, 1.1% active; also: potency is read from the fitted curve at half-maximal effect; nearly all actives have a fitted effect of over 80% in size
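Quantitative HTS in MCF7 cells stably reporting BRCA1 expression via firefly luciferase. Compound treatment lasts 48 h at 37 °C in phenol-red free MEM. Activation is expressed relative to genistein at 10 microM and DMSO.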
uPA surface inh: inhibitors of cell surface uPA generation. 330,000 tested, 0.31% active. Potency, µM (highest dose often 38.3 µM), without a hit: at the top dose activity change, negative = inhibition, most hits filed as inhibitors. cell surface uPA generation assay, qHTS; active = well fitted inhibition curve with a large enough effect; inconclusive = small, poorly fitted or top-dose-only effect; inactive = no such curve, though single readings can be large or run the other way; tested in mouse RAW 264.7 cells; also: potency is read from the fitted curve at half-maximal effect; % is scaled to controls: 0 for no effect and ±100 for the full control effect; nearly all actives have a fitted effect of over 55% in size
IL-2 act: activates IL-2 in a cell-based reporter assay | IL-2 activation reporter assay, cell-based qHTS; stimulated with anti-CD3/CD4/CD28 beads; in transgenic mouse T cells | activation, % (series mostly up to about 46 µM) | 360,000 tested, 0.065% active | AID 652025; in the data active = activation above about 50%; inconclusive = mostly about 30% to 49%; also: 0% is about no effect
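Using fluorescent plate cytometry, EGFP and DsRed are detected in transgenic mouse T cells stimulated 18 h at 37 degrees C with antibody-coated beads after 60 min compound pretreatment.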
* = called active by the depositor; [ ] = dose if it differs, or a comment. Unless noted, calls follow the shape of the dose curve; as a rule, active = well fitted curve in the direction sought with a large enough effect; inconclusive = small, poorly fitted or top-dose-only effect, or another doubt; inactive = no such curve, though single readings can be large; an effect the other way counts as inactive or inconclusive.

`C=CCn1c2ccccc2c(=O)c2cc(C#Cc3ccccn3)ccc21` gave TCR activator 1%, p53 reactivation inconclusive, BRCA1 expr act 8.9µM*, uPA surface inh inconclusive and IL-2 act 0.
For Cc1ncc(CO)c(/C=N/NC(=O)c2ccc(O)cc2)c1O the results were TCR activator 3%[46.1 µM], p53 reactivation 14%, BRCA1 expr act -12%, uPA surface inh -3% and IL-2 act 0.
`COC(=O)N1CC=CC1(C)C(=O)NCc1cc(F)cc(C(F)(F)F)c1` (centres undefined) gave TCR activator 9%, p53 reactivation 22%, BRCA1 expr act -2%, uPA surface inh 7.9µM* and IL-2 act -3.
Cc1ccc(S(=O)(=O)N2CCN(c3nc(-c4cnccn4)nc4ccccc34)CC2)cc1 was read as BRCA1 expr act 0%.
`Clc1ccc(SCc2cn3ccccc3n2)cc1` gave TCR activator 2%, p53 reactivation 1%, BRCA1 expr act 5.6µM*, uPA surface inh -2% and IL-2 act 0.
For O=C(CI)Nc1cccc2cccnc12 the results were BRCA1 expr act -39%.
Screening CCN(CC)c1ccc(NC(=O)C2=CC=CN3CCS(=O)(=O)N=C23)cc1 returned TCR activator -1%, p53 reactivation 13%, BRCA1 expr act 39%, uPA surface inh inconclusive and IL-2 act 7.
For Cc1ccc(S(=O)(=O)N2CCN(c3nc(-n4c(=O)[nH]c5ccccc54)nc4ccccc34)CC2)cc1 the results were BRCA1 expr act -20%.
Screening NS(=O)(=O)c1ccc(NC(=O)c2cnn3c2NC(=C2CC2)C=C3C(F)F)cc1 returned BRCA1 expr act 2%.
Cc1ccc(CNC(=O)CCN2C(=O)C(C)Oc3ccc(C)cc32)cc1 (centres undefined) was read as BRCA1 expr act -6%.
Screening O=C(NCCCN1CCN(c2ccc(F)cc2)CC1)c1cnn(-c2ccc(F)cc2)c1-n1cccc1 returned BRCA1 expr act -39%.
`C/C(=N/OCc1ccc(Br)cc1)c1ccccn1` gave TCR activator 5%, p53 reactivation inconclusive, BRCA1 expr act 3.5µM*, uPA surface inh 0% and IL-2 act -5.
Screening COc1ccc(C2Nc3ccccc3C(=O)N2Cc2ccco2)cc1OC (centres undefined) returned BRCA1 expr act -12%.
For COC(=O)Cn1c2ccc(F)cc2c2nc(C)sc21 the results were TCR activator 2%, p53 reactivation 5%, BRCA1 expr act 0%, uPA surface inh -2% and IL-2 act -2.
For C/C(=N/Nc1cc(-c2ccccc2)nc(-c2ccccc2)n1)c1ccc(O)cc1 the results were TCR activator -2%[46.1 µM], p53 reactivation -4%, BRCA1 expr act -85%, uPA surface inh -21% and IL-2 act -5.
Screening COc1ccc(NC(C)C(=O)N/N=C/c2ccccc2OCc2ccc(Br)cc2)cc1 (centres undefined) returned TCR activator -5%, p53 reactivation 10%, BRCA1 expr act 4µM*, uPA surface inh -1% and IL-2 act 1.
`C(/C=C/c1ccccc1)=N/N1CCN(c2ccccc2)CC1` gave TCR activator -4%, p53 reactivation 8%, BRCA1 expr act 7.9µM* and IL-2 act -1.
Cc1ccc(S(=O)(=O)N[C@@H](Cc2ccccc2)C(=O)CCl)cc1 was read as TCR activator -26%, p53 reactivation -9%, BRCA1 expr act -41%, uPA surface inh 5µM* and IL-2 act -1.
Screening Cc1ccc(C)c(OCc2cc(C(=O)N3CCN(c4ccccc4)CC3)no2)c1 returned TCR activator -8%, p53 reactivation inconclusive, BRCA1 expr act 7.1µM*, uPA surface inh -15% and IL-2 act -2.
Cc1ccsc1/C=N/Nc1nc2ccccc2[nH]1 was read as TCR activator -5%[46.1 µM], p53 reactivation inconclusive, BRCA1 expr act inconclusive, uPA surface inh inconclusive and IL-2 act -1.
O=C(NCc1cccs1)c1ccc(N2CCCCC2)nc1 was read as BRCA1 expr act 7.9µM*, uPA surface inh -13% and IL-2 act 1.
For Cc1ccc2nc(NC(=O)Cc3cccs3)sc2c1 the results were TCR activator -20%, p53 reactivation 21%, BRCA1 expr act 66% and IL-2 act 1.
O=C(CSc1ccccn1)c1ccc2c(c1)OCO2 was read as TCR activator 6%, p53 reactivation 10%, BRCA1 expr act 7.1µM* and IL-2 act -1.
Screening COc1ccc(/C(N)=N/OC(=O)C2CCCCC2)cc1OC returned TCR activator 4%, p53 reactivation -5%, BRCA1 expr act 2.8µM*, uPA surface inh 0% and IL-2 act -1.
Cc1ccc(Cn2c(=N)c(S(=O)(=O)c3ccc(Br)cc3)cc3c(=O)n4ccccc4nc32)cc1 was read as TCR activator 1%, p53 reactivation 6%, BRCA1 expr act -7%, uPA surface inh -13% and IL-2 act 95*.
Screening COC(=O)[C@@H](Cc1c[nH]c2ccccc12)NC(=O)c1ccc2c(c1)OCO2 returned TCR activator 10%, p53 reactivation 8%, BRCA1 expr act 3.5µM*, uPA surface inh 5% and IL-2 act -2.
O=C(NCCc1c[nH]c2ccccc12)c1cc(Cl)c2c(c1)OCO2 was read as TCR activator 3%, p53 reactivation inconclusive, BRCA1 expr act 3.5µM*, uPA surface inh 0% and IL-2 act 0.
For Cc1ccc(SCC(=O)Nc2ccccc2C(=O)O)cc1 the results were TCR activator 0%, p53 reactivation inconclusive, BRCA1 expr act 4.5µM*, uPA surface inh 0% and IL-2 act -2.
Screening CC(=O)Nc1ccc(NC(=O)COC(=O)c2ccccc2OCc2cccc(Br)c2)cc1 returned BRCA1 expr act 12%.
For Cc1cccc(C)c1N/C=C/c1onc(C)c1[N+](=O)[O-] the results were TCR activator 9%, BRCA1 expr act -1%, uPA surface inh -6% and IL-2 act 1.
`Cc1ccc(-n2c(SCC(=O)NCc3ccc(F)cc3)nc3c([nH]c4ccccc43)c2=O)cc1` gave BRCA1 expr act -31%.
`C(=C\c1ccccc1)/C=N/N1CCN(c2ccccn2)CC1` gave TCR activator 4%, p53 reactivation 24%, BRCA1 expr act inconclusive, uPA surface inh -2% and IL-2 act 0.
Screening COc1ccc(NC(=O)CSc2ncc3c(n2)-c2ccccc2N(Cc2ccc(C)cc2)S3(=O)=O)cc1Cl returned BRCA1 expr act -1%.
Screening Cc1ccc(C)c(NC(=O)N2CCCCCC2)c1 returned TCR activator 0%, p53 reactivation 20%, BRCA1 expr act 24%, uPA surface inh -21% and IL-2 act -4.
O=C(CNC(=O)c1ccc(Cl)cc1)c1ccc(Cl)cc1 was read as TCR activator -1%, p53 reactivation 8%, BRCA1 expr act 11µM*, uPA surface inh -2% and IL-2 act 0.
`CCOc1ccc(NC(=O)CCS(=O)(=O)c2cc3c4c(c2)CCN4C(=O)CC3)cc1` gave BRCA1 expr act 3%.
